Data from PubChem BioAssay (NCI).
Compounds without any hit were thinned out: in the full panel of roughly 83,000, 20% have a hit.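 Values shown are percent growth following 48 h exposure of cells in 96-well plates to a single concentration of compound; below 10 was considered active.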 Active and inactive are the calls of the source.

Experiments:
Assay in all cases: NCI-60 one-dose screen, 48 h (100 = growth as untreated, 0 = no growth, -100 = all killed)
Details in all cases: 10 µM unless noted
SR leukemia = test system: SR leukemia
RPMI-8226 leukemia = test system: RPMI-8226 leukemia
OVCAR-8 ovarian = test system: OVCAR-8 ovarian
OVCAR-5 ovarian = test system: OVCAR-5 ovarian
OVCAR-4 ovarian = test system: OVCAR-4 ovarian
IGROV1 ovarian = test system: IGROV1 ovarian
OVCAR-3 ovarian = test system: OVCAR-3 ovarian
HS 578T breast = test system: HS 578T breast
NCI/ADR-RES ovarian = test system: NCI/ADR-RES ovarian
SK-OV-3 ovarian = test system: SK-OV-3 ovarian

Measured: growth

COc1ccc(C2CC(c3ccccc3)=NN2c2nc(C)c(C(C)=O)s2)cc1 (configuration not stated)
inactive: SR leukemia 97.7% | RPMI-8226 leukemia 99% | OVCAR-8 ovarian 101% | OVCAR-5 ovarian 105% | OVCAR-4 ovarian 97.1% | IGROV1 ovarian 103% | OVCAR-3 ovarian 98.5% | HS 578T breast 93.3% | NCI/ADR-RES ovarian 102%

CCCN1CCN(c2ccc3nc(-c4ccc5nc(-c6ccc(OCC)c(OCC)c6)[nH]c5c4)[nH]c3c2)CC1
inactive: SR leukemia 20.9% | NCI/ADR-RES ovarian 79.4%
active: RPMI-8226 leukemia -18.9% | OVCAR-8 ovarian -11% | OVCAR-5 ovarian -15.2% | OVCAR-4 ovarian -59.9% | IGROV1 ovarian -13.2% | OVCAR-3 ovarian -63.7% | HS 578T breast -37.2%

Cc1ccc2c(n1)C(=O)C(Oc1ccc(F)cc1)=CC2=O
inactive: SR leukemia 64.6% | RPMI-8226 leukemia 43.4% | OVCAR-8 ovarian 87% | OVCAR-5 ovarian 111% | OVCAR-4 ovarian 96.6% | HS 578T breast 105% | NCI/ADR-RES ovarian 97.1%

Cc1cc(-c2ccc(N(C)C)cc2)c2sc(=O)[nH]c2n1
inactive: SR leukemia 40.1% | RPMI-8226 leukemia 70.6% | OVCAR-8 ovarian 76.9% | OVCAR-5 ovarian 85% | OVCAR-4 ovarian 83.2% | IGROV1 ovarian 61.5% | OVCAR-3 ovarian 68.9% | HS 578T breast 48.1% | NCI/ADR-RES ovarian 45.5%

COc1cccc(-c2cnco2)c1OCc1c(C)c(COc2c(OC)cccc2-c2cnco2)c(C)c(COc2c(OC)cccc2-c2cnco2)c1C
inactive: SR leukemia 64.2% | RPMI-8226 leukemia 47.4% | OVCAR-8 ovarian 56.7% | OVCAR-5 ovarian 74.9% | IGROV1 ovarian 80.2% | HS 578T breast 30.8% | NCI/ADR-RES ovarian 81.2%
active: OVCAR-4 ovarian 7.51%

CCCCN(CCCC)CCCn1c(=O)c2sc3ncccc3c2n2nnc(-c3ccccc3)c12
inactive: SR leukemia 99.2% | RPMI-8226 leukemia 96.4% | OVCAR-8 ovarian 96.4% | OVCAR-5 ovarian 97.1% | OVCAR-4 ovarian 103% | IGROV1 ovarian 80.5% | OVCAR-3 ovarian 120% | HS 578T breast 110% | NCI/ADR-RES ovarian 108%

COc1ccccc1C(=O)NC(=S)Nc1ccc(-c2nc3ccccc3[nH]2)cc1
inactive: SR leukemia 13.6% | RPMI-8226 leukemia 57.1% | OVCAR-8 ovarian 53.1% | OVCAR-5 ovarian 90.5% | IGROV1 ovarian 69% | HS 578T breast 36.5% | NCI/ADR-RES ovarian 38.7%
active: OVCAR-4 ovarian -60.7% | OVCAR-3 ovarian -36%

CC(C)OCCCNCC(=O)Nc1ccc(S(=O)(=O)c2ccc(NC(=O)CNCCCOC(C)C)cc2)cc1
inactive: SR leukemia 61.6% | RPMI-8226 leukemia 92.8% | OVCAR-8 ovarian 105% | OVCAR-5 ovarian 116% | SK-OV-3 ovarian 111% | IGROV1 ovarian 75.9% | HS 578T breast 87.6% | NCI/ADR-RES ovarian 112%

COc1cc2oc(-c3cccc(C(=O)Nc4ccc(C)cc4)c3)cc(=O)c2c(OC)c1OC
active: RPMI-8226 leukemia -7.08%
inactive: SR leukemia 12.7% | OVCAR-8 ovarian 33.3% | OVCAR-5 ovarian 48.2% | OVCAR-4 ovarian 59.8% | IGROV1 ovarian 44.4% | OVCAR-3 ovarian 42.3% | HS 578T breast 64.3% | NCI/ADR-RES ovarian 37.5%

CCc1cc(Cc2cc(CC)cc(C(C)(C)C)c2O)c(O)c(C(C)(C)C)c1
active: SR leukemia -13.6% | RPMI-8226 leukemia 7.4%
inactive: OVCAR-8 ovarian 20.4% | OVCAR-4 ovarian 14.3% | SK-OV-3 ovarian 20.6% | IGROV1 ovarian 36.3% | OVCAR-3 ovarian 32.1%

O=C(/C=C/C12c3ccccc3C(c3ccccc31)C1C(=O)NC(=O)C12)c1ccc(Cl)cc1 (configuration not stated)
active: RPMI-8226 leukemia -10.1% | OVCAR-5 ovarian -2.53% | IGROV1 ovarian -38.6% | OVCAR-3 ovarian -57.8% | NCI/ADR-RES ovarian 4.42%
inactive: SR leukemia 13.3% | OVCAR-8 ovarian 16% | OVCAR-4 ovarian 30.4% | HS 578T breast 11.6%

CNCCNc1nc2ccccc2c2c(=O)c3cc(F)ccc3oc12
inactive: SR leukemia 22.7% | RPMI-8226 leukemia 47.8% | OVCAR-8 ovarian 47% | OVCAR-5 ovarian 80.4% | OVCAR-4 ovarian 54.8% | IGROV1 ovarian 49.6% | OVCAR-3 ovarian 69.3% | HS 578T breast 70.6% | NCI/ADR-RES ovarian 47.8%

O=C(/C=C/C12c3ccccc3C(c3ccccc31)C1C(=O)N(c3ccccc3)C(=O)C12)c1ccccc1 (configuration not stated)
active: RPMI-8226 leukemia 1% | OVCAR-5 ovarian -12.7% | IGROV1 ovarian -24.5% | OVCAR-3 ovarian -61.9%
inactive: SR leukemia 14.2% | OVCAR-8 ovarian 27.4% | OVCAR-4 ovarian 34.1% | HS 578T breast 20.7% | NCI/ADR-RES ovarian 14.2%

O=C1NC(=S)S/C1=C\N1N=C(c2ccc(Cl)cc2)CC1c1ccc(F)cc1 (configuration not stated)
inactive: SR leukemia 46.9% | RPMI-8226 leukemia 69.7% | OVCAR-8 ovarian 81.3% | OVCAR-5 ovarian 94.7% | OVCAR-4 ovarian 91.4% | IGROV1 ovarian 96.2% | OVCAR-3 ovarian 86.4% | HS 578T breast 84.8% | NCI/ADR-RES ovarian 87%

O=C(c1ccccc1)c1ccc(N2C(=O)C3C4c5ccccc5C(/C=C/C(=O)c5ccccn5)(c5ccccc54)C3C2=O)cc1 (configuration not stated)
active: RPMI-8226 leukemia 3.95% | IGROV1 ovarian -19.8% | HS 578T breast 9.77%
inactive: SR leukemia 13.7% | OVCAR-8 ovarian 26.4% | OVCAR-5 ovarian 29.9% | OVCAR-4 ovarian 32.4% | NCI/ADR-RES ovarian 20.5%

CCCCCCCC/C=C/CCCCCCCC1=NCC[N+]1(CCO)CCO
active: IGROV1 ovarian -8.63%
inactive: SR leukemia 17.4% | RPMI-8226 leukemia 38.6% | OVCAR-8 ovarian 80.6% | OVCAR-5 ovarian 77.5% | SK-OV-3 ovarian 88% | OVCAR-3 ovarian 59.9% | HS 578T breast 88.6% | NCI/ADR-RES ovarian 94.9%

CC12CC(C#N)CCC1O2 (configuration not stated)
inactive: SR leukemia 98.9% | RPMI-8226 leukemia 106% | OVCAR-8 ovarian 105% | OVCAR-5 ovarian 105% | SK-OV-3 ovarian 115% | IGROV1 ovarian 99.2% | OVCAR-3 ovarian 117% | HS 578T breast 105% | NCI/ADR-RES ovarian 115%

Cc1nc(Nc2ccccn2)sc1C(=O)/C=C/c1ccc(Br)cc1
inactive: SR leukemia 16.9% | RPMI-8226 leukemia 42.5% | OVCAR-8 ovarian 78.2% | OVCAR-5 ovarian 95.2% | OVCAR-4 ovarian 81.9% | IGROV1 ovarian 77.7% | HS 578T breast 77.9% | NCI/ADR-RES ovarian 57.7%

N#Cc1c(NC(=O)c2ccccc2I)sc2c1CCCC2
inactive: SR leukemia 38.6% | RPMI-8226 leukemia 46.4% | OVCAR-8 ovarian 51.4% | OVCAR-5 ovarian 70.8% | OVCAR-4 ovarian 79.9% | IGROV1 ovarian 50.6% | OVCAR-3 ovarian 15.7% | HS 578T breast 32.1% | NCI/ADR-RES ovarian 13.2%

O=C(/C=C/C12c3ccccc3C(c3ccccc31)C1C(=O)N(c3ccc(Cl)cc3)C(=O)C12)c1ccccn1 (configuration not stated)
inactive: SR leukemia 13.6% | OVCAR-8 ovarian 21.1% | HS 578T breast 13.9%
active: RPMI-8226 leukemia 3.98% | OVCAR-5 ovarian -43.3% | OVCAR-4 ovarian -6.96% | IGROV1 ovarian -36.6% | OVCAR-3 ovarian -71.6% | NCI/ADR-RES ovarian 8.16%

CCCCCCCCn1cc(C2=C(c3coc4ccc(OC)cc34)C(=O)NC2=O)c2ccccc21
inactive: SR leukemia 119% | RPMI-8226 leukemia 119% | OVCAR-8 ovarian 94.2% | OVCAR-5 ovarian 90.8% | OVCAR-4 ovarian 106% | IGROV1 ovarian 104% | OVCAR-3 ovarian 107% | HS 578T breast 101% | NCI/ADR-RES ovarian 101%

C[C@]12CCC(=O)C[C@H]1CC[C@@H]1[C@@H]2CC[C@@]2(C)[C@H]1CC[C@]2(O)C(=O)CO
inactive: SR leukemia 106% | RPMI-8226 leukemia 103% | OVCAR-8 ovarian 108% | OVCAR-5 ovarian 92.3% | SK-OV-3 ovarian 105% | IGROV1 ovarian 103% | OVCAR-3 ovarian 115% | HS 578T breast 99.1% | NCI/ADR-RES ovarian 107%

O=C(CCl)N1c2cccc3cccc(c23)N(C(=O)CCl)C1c1cn(-c2ccccc2)nc1-c1cccc([N+](=O)[O-])c1
inactive: SR leukemia 17.8% | OVCAR-8 ovarian 79.3% | OVCAR-5 ovarian 108% | OVCAR-4 ovarian 96% | IGROV1 ovarian 79.5% | OVCAR-3 ovarian 61.6% | HS 578T breast 98.6% | NCI/ADR-RES ovarian 94.6%
active: RPMI-8226 leukemia -6.92%

CC(=[N-])N1CCC[C@@H](Nc2c3ccccc3nc3ccccc23)C1.[Cl][Pt].[NH-]CCC[NH-]
active: OVCAR-3 ovarian 3.95%
inactive: SR leukemia 17.1% | RPMI-8226 leukemia 30.1% | OVCAR-8 ovarian 39.1% | OVCAR-5 ovarian 39% | OVCAR-4 ovarian 20.4% | IGROV1 ovarian 17.2% | HS 578T breast 51.7% | NCI/ADR-RES ovarian 85%

O=C(/C=C/C12c3ccccc3C(c3ccccc31)C1C(=O)N(c3ccccc3)C(=O)C12)c1ccc(Cl)cc1 (configuration not stated)
inactive: SR leukemia 16.9% | OVCAR-8 ovarian 30.7% | OVCAR-4 ovarian 17.6% | IGROV1 ovarian 10.4% | HS 578T breast 14.1% | NCI/ADR-RES ovarian 18.1%
active: RPMI-8226 leukemia 4.68% | OVCAR-5 ovarian 8.5% | OVCAR-3 ovarian -53.9%

CC(=O)c1ccc2c(c1)CCN2
inactive: SR leukemia 93.4% | RPMI-8226 leukemia 94.7% | OVCAR-8 ovarian 99.5% | OVCAR-5 ovarian 101% | SK-OV-3 ovarian 99.9% | IGROV1 ovarian 117% | OVCAR-3 ovarian 124% | HS 578T breast 114% | NCI/ADR-RES ovarian 110%

O=c1cc(-c2ccc(OCc3ccccc3)cc2)oc2c(I)c(OCc3ccccc3)cc(OCc3ccccc3)c12
inactive: SR leukemia 94.3% | RPMI-8226 leukemia 108% | OVCAR-8 ovarian 99.6% | OVCAR-5 ovarian 103% | OVCAR-4 ovarian 100% | IGROV1 ovarian 100% | OVCAR-3 ovarian 104% | HS 578T breast 88.3% | NCI/ADR-RES ovarian 101%

COc1ccc(C2CC(c3ccc4ccccc4c3)=NN2c2nc(O)c(C3=c4cc(Cl)ccc4=NC3=O)s2)cc1 (configuration not stated)
inactive: NCI/ADR-RES ovarian 58.8%
active: SR leukemia -34.4% | RPMI-8226 leukemia -3.59% | OVCAR-8 ovarian -16.1% | OVCAR-5 ovarian -7.92% | OVCAR-4 ovarian -61.5% | IGROV1 ovarian -11.5% | OVCAR-3 ovarian -83.1% | HS 578T breast -5.85%

CC(=O)c1cc2c(o1)C(=O)c1ccccc1C2=O
active: SR leukemia 1.01% | RPMI-8226 leukemia -44% | OVCAR-8 ovarian -43.8% | OVCAR-5 ovarian -86.1% | OVCAR-4 ovarian -96.9% | IGROV1 ovarian -66.9% | OVCAR-3 ovarian -85.5% | HS 578T breast -23.7% | NCI/ADR-RES ovarian -13.2%

CN(C)CN1CCN(c2ccc3nc(-c4ccc5nc(-c6ccc(C(F)(F)F)cc6)[nH]c5c4)[nH]c3c2)CC1
inactive: SR leukemia 17.7% | RPMI-8226 leukemia 19.1% | OVCAR-8 ovarian 53% | OVCAR-5 ovarian 114% | IGROV1 ovarian 78.7% | OVCAR-3 ovarian 89.7% | HS 578T breast 52.8% | NCI/ADR-RES ovarian 97.9%
active: OVCAR-4 ovarian -4.77%
